Test results: the supplement of paper PMC3334620
Over roughly 33,000 sequences, “E-score (-0.5 to 0.5)” has its median near -0.035; the highest 2% begin near 0.35. The sample as a whole holds a higher share of the highest values than the screen did.

The sequences below were run against T1, Pdr3 (UniProt P33200) (assay: PBM E-score (8-mer binding enrichment) (E-score (-0.5 to 0.5)); higher = stronger / more preferred TF binding). Conditions: protein concentration: 200 nM; construct: GST-full length.
T1 sequence: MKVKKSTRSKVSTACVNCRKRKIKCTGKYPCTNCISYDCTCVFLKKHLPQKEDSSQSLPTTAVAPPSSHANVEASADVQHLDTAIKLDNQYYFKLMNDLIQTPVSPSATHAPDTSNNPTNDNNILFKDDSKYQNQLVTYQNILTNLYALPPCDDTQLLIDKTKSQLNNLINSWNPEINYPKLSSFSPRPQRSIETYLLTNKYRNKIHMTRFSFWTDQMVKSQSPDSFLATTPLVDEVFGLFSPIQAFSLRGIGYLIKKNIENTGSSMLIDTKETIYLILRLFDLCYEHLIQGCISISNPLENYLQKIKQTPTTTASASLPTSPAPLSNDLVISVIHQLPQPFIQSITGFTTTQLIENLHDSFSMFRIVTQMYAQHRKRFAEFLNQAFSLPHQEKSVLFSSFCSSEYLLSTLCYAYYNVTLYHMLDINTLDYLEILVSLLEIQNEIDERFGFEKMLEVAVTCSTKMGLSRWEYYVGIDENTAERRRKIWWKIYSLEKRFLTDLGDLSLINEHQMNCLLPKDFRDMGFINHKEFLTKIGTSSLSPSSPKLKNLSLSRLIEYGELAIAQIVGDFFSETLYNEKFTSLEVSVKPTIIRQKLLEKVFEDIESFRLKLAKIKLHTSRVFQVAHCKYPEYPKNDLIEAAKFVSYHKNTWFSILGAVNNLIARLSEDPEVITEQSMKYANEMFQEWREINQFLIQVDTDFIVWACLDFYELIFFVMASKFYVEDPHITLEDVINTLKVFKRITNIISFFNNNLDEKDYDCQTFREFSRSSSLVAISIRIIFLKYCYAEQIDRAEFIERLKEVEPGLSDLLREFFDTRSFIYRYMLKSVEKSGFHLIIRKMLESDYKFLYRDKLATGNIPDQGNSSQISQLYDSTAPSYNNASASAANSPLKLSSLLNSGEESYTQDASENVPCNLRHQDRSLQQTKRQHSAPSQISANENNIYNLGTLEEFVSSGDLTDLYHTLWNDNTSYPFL
Outline: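 Bound GST-tagged yeast transcription factors, applied at about 100-200 nM to double-stranded universal all-10-mer Agilent arrays, were detected with fluorescent anti-GST. Scans were normalised with masliner. A modified Wilcoxon-Mann-Whitney statistic, the E-score, was assigned to each ungapped eight-base word pooled with its reverse complement by the Universal PBM Analysis Suite.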

Row | Sequence | PBM E-score
1 | CTCCGGAA | 0.441
2 | AACGCATC | -0.139
3 | AGGCGAAC | -0.114
4 | GGCCCCGA | 0.181
5 | CCTTTTAG | -0.291
6 | GGATTTGA | -0.0356
7 | CTGGATTC | 0.105
8 | ATTACGGG | -0.0819
9 | TCTGTGAA | -0.0705
10 | AACAACAC | 0.0662
11 | ACACGGCC | 0.14
12 | AGAGGACA | -0.0484
13 | CGGACGGA | 0.367
14 | TCAGGAAA | -0.128
15 | AAGGTTGC | -0.0716
16 | CCCGGATA | 0.34
17 | AGATCGGC | 0.134
18 | ATTCCCCG | 0.28
19 | GCCGCGCA | 0.188
20 | AGTTCCTG | -0.0933
21 | AGGAACCC | 0.00054
22 | GAAACTCC | 0.0961
23 | CAGCTTAC | -0.193
24 | ATCCGAAC | 0.316
25 | ATACCGGA | 0.303
26 | CCCGACCA | 0.155

Row | Sequence | PBM E-score
27 | ACACGGAG | 0.284
28 | GAGGCGAA | 0.0545
29 | AGCCGTAT | 0.0899
30 | CTGGTTCC | 0.264
31 | CCCCACGA | -0.0538
32 | CTTCCGAC | 0.267
33 | AATCGGAC | 0.212
34 | GGGAAAAA | 0.176
35 | AATTTCCG | 0.442
36 | CCGGAAGC | 0.444
37 | ACTGGCGG | 0.153
38 | ACGGACCA | 0.359
39 | GCACGGCC | 0.21
40 | GACGGACC | 0.33
41 | AACCGGCA | 0.158
42 | ATTGTCGG | 0.193
43 | ATCGGAGG | 0.0523
44 | CGGGGACC | 0.291
45 | AAACCTAC | -0.103
46 | AGCCGCGG | 0.485
47 | GATCGCCC | 0.00089
48 | TCACGGCA | 0.193
49 | CAACGGAA | 0.47
50 | AGGTTCCG | 0.478
51 | ACCCTCAA | -0.158
52 | AGGCAGGA | -0.149

Row | Sequence | PBM E-score
53 | GGGGATAA | 0.0548
54 | ATGCTCTA | -0.211
55 | CAAAAACC | 0.0333
56 | ATGCGGTC | 0.21
57 | ATTCCTGG | 0.0168
58 | CTCACCAA | 0.136
59 | ATGTTATC | 0.0774
60 | AGGCAACG | 0.00606
61 | CGACGGAA | 0.439
62 | AAGCGAAA | -0.0467
63 | CGCGAAAA | 0.096
64 | AGCTTCCG | 0.416
65 | AATTCCCA | -0.171
66 | CGGGATAA | 0.408
67 | GAACCCTA | -0.0298
68 | ATCGGGGG | 0.0408
69 | CTAGAAGC | -0.166
70 | GCTCCGTA | 0.32
71 | CCGTGTCC | 0.356
72 | GCCACGGC | 0.0607
73 | GTCATCCA | -0.0723
74 | TCCTACAA | 0.00772
75 | CCCCGGCA | 0.189
76 | CCGGATAA | 0.396
77 | CGCATCAC | -0.0776
78 | CGGAAAGA | 0.428

Row | Sequence | PBM E-score
79 | AGAGGGGC | -0.138
80 | TCAACACA | -0.0355
81 | CGGAGCCG | 0.369
82 | GCCGTGGA | 0.258
83 | CGTCGGAA | 0.411
84 | ACCGCGCA | 0.0742
85 | TCGGGAAA | 0.309
86 | ACGCCGGC | 0.385
87 | AAGGAACA | -0.129
88 | TGGGATAA | -0.102
89 | GGCGGCCC | -0.00494
90 | ATCTCCGG | 0.4
91 | GCCAGTAC | -0.0709
92 | AGTATGCC | -0.0201
93 | AGCTAAAT | -0.165
94 | CCACGGGG | 0.335
95 | CTCAGTAC | -0.183
96 | CGCCGGGC | 0.308
97 | AAACTTAG | -0.216
98 | CCAATTAC | -0.099
99 | GCCGGAAC | 0.476
100 | TTACCGAA | 0.105
101 | AGGATCAC | -0.231
102 | CGCCGGGA | 0.382
103 | CGCCTTGC | -0.0202
104 | GGCGAGCA | 0.0206

Row | Sequence | PBM E-score
105 | ATATCTGC | -0.044
106 | ACCTCTTC | -0.0577
107 | CGGATACA | 0.364
108 | CATTCCAA | -0.102
109 | CATCCGTA | 0.282
110 | CACCCGTC | 0.215
111 | CATTCTCC | -0.105
112 | AAATCCGG | 0.39
113 | CGGGAAAC | 0.309
114 | AATCCGGT | 0.294
115 | ACGATCCC | 0.183
116 | ACCGGAAA | 0.405
117 | ACATTCCG | 0.439
118 | ATGTTCCC | 0.153
119 | GTTTCCCA | 0.0393
120 | AGCCTAAT | -0.208
121 | CGCACCAG | 0.133
122 | CGAGTCGC | -0.0735
123 | AAAAGATC | -0.0361
124 | CTAGGTTC | 0.154
125 | ATCCGTTG | 0.376
126 | CGCGGCTC | 0.344
127 | TCGATAGA | -0.125
128 | CGTAGAGA | -0.182
129 | AGGCATTG | -0.0729
130 | CCGGTCGA | 0.167

Row | Sequence | PBM E-score
131 | CACGGATG | 0.284
132 | GGGAAGCA | -0.0013
133 | AGTGTTCG | -0.0373
134 | CGGAACGC | 0.466
135 | CATCCCCC | 0.0287
136 | ATTCCGTG | 0.467
137 | ATCTAAAC | -0.113
138 | GGGATCCA | 0.222
139 | GAAGGAAA | -0.00233
140 | CGCGAGCG | 0.106
141 | CCGCTCCC | 0.151
142 | GAACGGCA | 0.256
143 | CCGGACAA | 0.329
144 | AACAGATC | -0.0307
145 | AGGAAACG | -0.0809
146 | AAAGCTTT | 0.00459
147 | CCGGAATA | 0.437
148 | AGCGCGGA | 0.331
149 | CCGCGGCG | 0.477
150 | ATCTCAGG | 0.00088
151 | CTTAGGGA | -0.353
152 | CAGGAACG | -0.0257
153 | CAATCCGA | 0.271
154 | CTGGGAAG | -0.176
155 | TGCGGGAA | 0.313
156 | ATTGTTCG | 0.194

Row | Sequence | PBM E-score
157 | CTCACCAG | -0.147
158 | AATCCCGA | 0.358
159 | ACCACGGC | 0.135
160 | CCAGTGCC | -0.1
161 | ACGAGCCG | 0.134
162 | ATTGTTCC | 0.378
163 | AGGGATTA | -0.132
164 | TACCCGTA | 0.0329
165 | AATCGACG | 0.058
166 | CACGCGGG | 0.0841
167 | CCGGAGAC | 0.37
168 | CACGGGCC | 0.196
169 | CTTCAACC | 0.00827
170 | GCGGAGCA | 0.304
171 | CGGTACCA | 0.0596
172 | CCGTTCCA | 0.207
173 | ACACGGAA | 0.438
174 | CGTTCCGC | 0.453
175 | CGCGGCGC | 0.398
176 | AACTCGAC | 0.0587
177 | GTCGCGAC | 0.38
